Laboratory results reported in the supplement of paper PMC10849652.
About 7,900 targets were measured; listed, in parts, are those with a hit and a random draw of the rest. About 0.6% of all pairs of compound and target were hits.

How the values were obtained:
Test in all cases: log2 fold change, soluble protein after heating vs DMSO (PISA); higher = thermal stabilisation; K562 cells, 10 uM, 30 min; active = over 0.2 and 3.5 SD of the protein, either way, in both replicates (recomputed)
IRAK-1-4 Inhibitor I = compound: C1COCCN1CCN2C3=CC=CC=C3N=C2NC(=O)C4=CC(=CC=C4)[N+](=O)[O-] [IRAK-1-4 Inhibitor I]
Method in brief: (§1)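 Values are thermal stability changes relative to control samples and are taken from duplicates. They are stated as log2 fold changes. Before quantification by TMTpro 16plex LC-MS/MS with equalised channel sums, K562 cells at 2×10^6 cells/mL were treated with 10 μM compound for 30 min, heated in aliquots for 3 min across 48°C-58°C, pooled, extracted in PBS with 0.5% NP-40 at 4°C, and centrifuged at 21,000xg for 90 min to give the soluble supernatant.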

ibrutinib = compound: C=CC(=O)N1CCC[C@@H](n2nc(-c3ccc(Oc4ccccc4)cc3)c3c(N)ncnc32)C1 [ibrutinib]
Method in brief: as §1

[1] = compound: CC(=O)c1cnc2ccc(-c3cc(Cl)c(O)c(Cl)c3)nc2c1N[C@H]1CC[C@H](CN(C)C)CC1
Method in brief: as §1

ralimetinib = compound: CC(C)(C)Cn1c(N)nc2ccc(-c3[nH]c(C(C)(C)C)nc3-c3ccc(F)cc3)nc21 [ralimetinib]
Method in brief: as §1

[2] = compound: CC(C)(O)CC(=O)NCCn1ccc2ncnc(Nc3ccc(Oc4cccc(C(F)(F)F)c4)c(Cl)c3)c21
Method in brief: as §1

[3] = compound: CC(C)C1=C2N=C(C=C(N2N=C1)NCC3=CC=CC=C3)NCCCCCCN
Method in brief: as §1

[4] = compound: CC(C)C[C@@H](C=O)NC(=O)[C@H](CC(C)C)NC(=O)[C@H](CC(C)C)NC(=O)OCc1ccccc1
Method in brief: as §1

pinometostat = compound: CC(C)N(C[C@H]1O[C@@H](n2cnc3c(N)ncnc32)[C@H](O)[C@@H]1O)[C@H]1C[C@@H](CCc2nc3cc(C(C)(C)C)ccc3[nH]2)C1 [pinometostat]
Method in brief: as §1

[5] = compound: CC1=C(C(CC(=O)N1)C2=CC=C(C=C2)C(F)(F)F)C(=O)NC3=C(C=C4C(=C3)C=NN4)F
Method in brief: as §1

[6] = compound: CC1=C(C2=C(C=C1)C(=O)C3=CC=CC=C3N2CCCN)C
Method in brief: as §1

[7] = compound: CC1=C(C=C(C=C1)NC(=O)C2=CC(=CC=C2)C(C)(C)C#N)NC3=CC4=C(C=C3)N=CN(C4=O)C
Method in brief: as §1

[8] = compound: CC1=C(C=C(C=C1)NC(=O)C2=CC(=CC=C2)N(C)C)NC(=O)C3=CC=C(C=C3)O
Method in brief: as §1

[9] = compound: CC1=CC=C(C=C1)SC2=C3C=C(SC3=CN=C2)C(=O)N
Method in brief: as §1

[10] = compound: CC1=NC(=CC=C1)C2=C(N=C(N2)C(C)(C)C)C3=CC4=NC=CN=C4C=C3
Method in brief: as §1

Nexturastat A = compound: CCCCN(Cc1ccc(C(=O)NO)cc1)C(=O)Nc1ccccc1 [Nexturastat A]
Method in brief: as §1

vemurafenib = compound: CCCS(=O)(=O)Nc1ccc(F)c(C(=O)c2c[nH]c3ncc(-c4ccc(Cl)cc4)cc23)c1F [vemurafenib]
Method in brief: as §1

[11] = compound: CCCS(=O)(=O)Nc1ccc(F)c(C(=O)c2c[nH]c3ncc(Cl)cc23)c1F
Method in brief: as §1

[12] = compound: CCCc1cc(C)[nH]c(=O)c1CNC(=O)c1cc(-c2ccnc(N3CCN(C)CC3)c2)cc2c1cnn2C(C)C
Method in brief: as §1

givinostat = compound: CCN(CC)Cc1ccc2cc(COC(=O)Nc3ccc(C(=O)NO)cc3)ccc2c1 [givinostat]
Method in brief: as §1

barasertib = compound: CCN(CCCOc1ccc2c(Nc3cc(CC(=O)Nc4cccc(F)c4)[nH]n3)ncnc2c1)CCOP(=O)(O)O [barasertib]
Method in brief: as §1

Measured: log2 fold change

GCDH (UniProt Q92947)
Sequence of UniProt Q92947 (Q92947 whole entry, looked up): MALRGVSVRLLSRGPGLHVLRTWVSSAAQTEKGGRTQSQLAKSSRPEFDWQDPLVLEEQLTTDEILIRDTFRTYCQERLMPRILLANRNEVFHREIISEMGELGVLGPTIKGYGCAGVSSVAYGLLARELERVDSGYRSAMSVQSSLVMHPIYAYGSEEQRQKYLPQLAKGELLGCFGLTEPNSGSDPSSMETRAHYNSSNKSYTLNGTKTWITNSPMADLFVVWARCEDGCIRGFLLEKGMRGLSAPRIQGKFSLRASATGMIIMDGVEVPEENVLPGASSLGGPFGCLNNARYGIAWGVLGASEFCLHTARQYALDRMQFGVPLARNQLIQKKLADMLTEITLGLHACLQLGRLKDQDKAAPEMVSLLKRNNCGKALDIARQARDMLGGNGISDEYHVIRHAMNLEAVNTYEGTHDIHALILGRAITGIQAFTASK
inactive: IRAK-1-4 Inhibitor I 0.018 | ibrutinib 0.025 | [1] -0.092 | ralimetinib 0.007 | [2] -0.09 | [3] 0.05 | [4] 0.003 | pinometostat -0.053 | [5] -0.012 | [6] 0.055 | [7] -0.017 | [8] -0.004 | [9] 0.014 | [10] 0.009 | Nexturastat A -0.007 | vemurafenib 0 | [11] 0.002 | [12] 0.009 | givinostat 0.004 | barasertib 0.005

GLRX3 (UniProt O76003)
Sequence of UniProt O76003 (O76003 whole entry, looked up): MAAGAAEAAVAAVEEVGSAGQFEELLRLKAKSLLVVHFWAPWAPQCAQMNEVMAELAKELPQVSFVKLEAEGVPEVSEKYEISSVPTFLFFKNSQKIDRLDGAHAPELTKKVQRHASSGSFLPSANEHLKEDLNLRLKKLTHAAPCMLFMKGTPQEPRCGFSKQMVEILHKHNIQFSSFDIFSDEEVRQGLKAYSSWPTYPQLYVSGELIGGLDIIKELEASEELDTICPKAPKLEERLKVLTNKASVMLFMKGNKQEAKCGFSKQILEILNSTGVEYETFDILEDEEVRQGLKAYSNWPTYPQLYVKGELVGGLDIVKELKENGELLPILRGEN
inactive: IRAK-1-4 Inhibitor I -0.03 | ibrutinib -0.015 | [1] 0.02 | ralimetinib 0.002 | [2] -0.027 | [3] -0.024 | [4] -0.033 | pinometostat -0.033 | [5] -0.021 | [6] -0.025 | [7] 0.007 | [8] -0.033 | [9] 0.02 | [10] 0.028 | Nexturastat A -0.049 | vemurafenib 0.024 | [11] 0.139 | [12] 0.014 | givinostat 0.01 | barasertib 0.054

GTF2H3 (UniProt Q13889)
Sequence of UniProt Q13889 (Q13889 whole entry, looked up): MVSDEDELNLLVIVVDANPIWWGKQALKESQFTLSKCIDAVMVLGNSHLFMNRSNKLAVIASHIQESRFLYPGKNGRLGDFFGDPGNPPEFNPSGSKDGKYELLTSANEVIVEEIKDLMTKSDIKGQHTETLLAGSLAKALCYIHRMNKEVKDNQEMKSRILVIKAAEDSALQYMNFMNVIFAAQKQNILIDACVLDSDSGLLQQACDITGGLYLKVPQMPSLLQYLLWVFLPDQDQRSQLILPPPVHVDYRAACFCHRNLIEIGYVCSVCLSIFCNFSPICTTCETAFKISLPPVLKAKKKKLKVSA
inactive: IRAK-1-4 Inhibitor I -0.06 | ibrutinib 0.056 | [1] 0.063 | ralimetinib 0.049 | [2] 0.006 | [3] 0.011 | [4] 0 | pinometostat 0.06 | [5] -0.074 | [6] 0.02 | [7] -0.094 | [8] -0.008 | [9] -0.024 | [10] 0 | Nexturastat A 0.016 | vemurafenib -0.081 | [11] -0.021 | [12] -0.112 | givinostat 0.068 | barasertib -0.042

GDI1 (UniProt P31150)
Sequence of UniProt P31150 (P31150 whole entry, looked up): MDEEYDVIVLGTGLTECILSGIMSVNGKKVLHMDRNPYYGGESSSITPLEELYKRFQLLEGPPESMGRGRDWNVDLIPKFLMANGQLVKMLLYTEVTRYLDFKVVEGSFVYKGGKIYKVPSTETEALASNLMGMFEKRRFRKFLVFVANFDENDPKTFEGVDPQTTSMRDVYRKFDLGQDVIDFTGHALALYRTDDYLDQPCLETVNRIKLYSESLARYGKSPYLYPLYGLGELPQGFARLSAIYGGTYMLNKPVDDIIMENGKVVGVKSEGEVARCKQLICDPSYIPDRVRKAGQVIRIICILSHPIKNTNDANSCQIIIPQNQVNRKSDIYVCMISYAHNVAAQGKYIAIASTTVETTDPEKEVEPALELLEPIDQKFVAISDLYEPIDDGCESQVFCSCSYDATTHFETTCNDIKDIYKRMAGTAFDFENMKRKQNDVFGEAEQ
inactive: IRAK-1-4 Inhibitor I 0.034 | ibrutinib 0.018 | [1] -0.027 | ralimetinib -0.057 | [2] 0.009 | [3] 0.04 | [4] -0.012 | pinometostat -0.008 | [5] -0.022 | [6] 0.011 | [7] 0.007 | [8] 0.012 | [9] -0.003 | [10] 0.009 | Nexturastat A -0.051 | vemurafenib 0.015 | [11] -0.008 | [12] -0.027 | givinostat -0.032 | barasertib 0.012

GNG5 (UniProt P63218)
Sequence of UniProt P63218 (P63218 whole entry, looked up): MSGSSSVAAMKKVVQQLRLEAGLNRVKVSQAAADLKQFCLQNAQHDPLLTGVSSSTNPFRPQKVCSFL
inactive: IRAK-1-4 Inhibitor I -0.022 | ibrutinib 0.039 | [1] 0.047 | ralimetinib 0.072 | [2] -0.084 | [3] 0.109 | [4] -0.065 | pinometostat -0.072 | [5] -0.071 | [6] 0.002 | [7] 0.147 | [8] -0.17 | [9] -0.02 | [10] 0.074 | Nexturastat A 0.068 | vemurafenib 0.038 | [11] 0.004 | [12] 0.022 | givinostat -0.063 | barasertib -0.064

GIGYF2 (UniProt Q6Y7W6)
inactive: IRAK-1-4 Inhibitor I -0.01 | ibrutinib -0.039 | ralimetinib -0.041 | [2] -0.124 | [3] -0.115 | [4] 0.01 | pinometostat 0.082 | [5] 0.005 | [6] 0.021 | [7] -0.075 | [8] 0.058 | [9] 0.01 | [10] 0.044 | Nexturastat A 0.05 | vemurafenib 0.043 | [11] 0.048 | [12] 0.049 | givinostat 0.092 | barasertib 0.093
active: [1] -0.316

FYB1 isoform 3 (UniProt O15117)
Sequence of UniProt O15117 (O15117 whole entry, looked up): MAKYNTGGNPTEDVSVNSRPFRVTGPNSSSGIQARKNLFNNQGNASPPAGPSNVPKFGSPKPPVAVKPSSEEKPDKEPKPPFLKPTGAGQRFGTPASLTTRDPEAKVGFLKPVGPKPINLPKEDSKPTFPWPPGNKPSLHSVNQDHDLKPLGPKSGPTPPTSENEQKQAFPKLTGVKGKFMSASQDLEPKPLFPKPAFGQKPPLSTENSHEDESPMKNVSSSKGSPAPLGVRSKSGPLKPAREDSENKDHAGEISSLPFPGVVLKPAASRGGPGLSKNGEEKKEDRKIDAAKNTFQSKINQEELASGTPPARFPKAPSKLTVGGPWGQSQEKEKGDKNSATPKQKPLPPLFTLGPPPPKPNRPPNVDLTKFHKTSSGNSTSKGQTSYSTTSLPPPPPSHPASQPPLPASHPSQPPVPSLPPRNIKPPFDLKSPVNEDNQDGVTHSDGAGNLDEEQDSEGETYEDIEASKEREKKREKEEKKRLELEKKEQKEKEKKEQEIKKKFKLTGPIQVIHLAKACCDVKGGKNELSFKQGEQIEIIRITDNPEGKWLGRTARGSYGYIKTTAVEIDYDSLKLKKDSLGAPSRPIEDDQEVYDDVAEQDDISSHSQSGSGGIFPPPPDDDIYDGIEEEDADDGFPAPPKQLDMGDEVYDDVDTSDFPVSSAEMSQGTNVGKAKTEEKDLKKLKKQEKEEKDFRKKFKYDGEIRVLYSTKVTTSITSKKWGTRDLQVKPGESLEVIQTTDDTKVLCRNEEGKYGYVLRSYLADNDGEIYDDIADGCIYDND
inactive: IRAK-1-4 Inhibitor I 0.009 | ibrutinib -0.012 | [1] -0.193 | ralimetinib 0.308 | [2] 0.06 | [3] -0.069 | [4] 0.226 | pinometostat 0.002 | [5] -0.075 | [6] 0.129 | [7] 0.073 | [8] 0.063 | [9] 0.093 | [10] 0.051 | Nexturastat A 0.011 | vemurafenib -0.009 | [11] 0.169 | [12] -0.03 | givinostat 0.066 | barasertib 0.052

GOLGB1 isoform 2 (UniProt Q14789)
inactive: IRAK-1-4 Inhibitor I -0.023 | ibrutinib -0.032 | [1] 0.031 | ralimetinib 0.045 | [2] 0.05 | [3] 0.065 | [4] 0.082 | pinometostat 0.102 | [5] 0.048 | [6] -0.051 | [7] 0.033 | [8] -0.057 | [9] -0.09 | [10] -0.033 | Nexturastat A 0.177 | vemurafenib -0.085 | [11] -0.07 | [12] -0.047 | givinostat 0 | barasertib -0.07

HHEX (UniProt Q03014)
Sequence of UniProt Q03014 (Q03014 whole entry, looked up): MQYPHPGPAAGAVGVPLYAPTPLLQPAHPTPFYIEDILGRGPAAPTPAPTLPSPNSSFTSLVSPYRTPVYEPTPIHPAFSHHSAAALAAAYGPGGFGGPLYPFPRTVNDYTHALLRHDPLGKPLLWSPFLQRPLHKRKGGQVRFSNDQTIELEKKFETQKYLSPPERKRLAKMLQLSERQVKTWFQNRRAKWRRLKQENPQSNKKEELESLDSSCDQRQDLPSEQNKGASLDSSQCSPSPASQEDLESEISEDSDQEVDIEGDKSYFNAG
inactive: IRAK-1-4 Inhibitor I 0.045 | ibrutinib 0.059 | [1] 0.005 | ralimetinib -0.059 | [2] -0.064 | [3] -0.113 | [4] 0.189 | pinometostat -0.075 | [5] 0.086 | [6] -0.074 | [7] -0.03 | [8] 0.045 | [9] -0.009 | [10] -0.055 | Nexturastat A 0.05 | vemurafenib -0.081 | [11] 0 | [12] 0.026 | givinostat -0.026 | barasertib -0.003

FKBP7 (UniProt Q9Y680)
Sequence of UniProt Q9Y680 (Q9Y680 whole entry, looked up): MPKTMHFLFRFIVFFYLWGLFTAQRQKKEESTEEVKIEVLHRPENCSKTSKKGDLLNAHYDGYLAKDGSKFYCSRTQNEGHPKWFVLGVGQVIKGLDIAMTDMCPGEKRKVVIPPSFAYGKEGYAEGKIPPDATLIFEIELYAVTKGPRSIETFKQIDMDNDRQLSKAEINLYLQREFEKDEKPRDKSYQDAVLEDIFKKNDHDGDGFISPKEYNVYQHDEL
inactive: IRAK-1-4 Inhibitor I 0.018 | ibrutinib 0.033 | [1] -0.031 | ralimetinib -0.033 | [2] 0.017 | [3] 0.055 | [4] -0.005 | pinometostat -0.059 | [5] -0.029 | [6] -0.022 | [7] -0.052 | [8] 0.001 | [9] -0.034 | [10] -0.074 | Nexturastat A 0.002 | vemurafenib -0.031 | [11] -0.097 | [12] -0.025 | givinostat 0.002 | barasertib 0.044

HMGN2 (UniProt P05204)
active: [6] 0.401
inactive: IRAK-1-4 Inhibitor I -0.034 | ibrutinib -0.009 | [1] 0.121 | ralimetinib -0.024 | [2] 0.29 | [3] 0.128 | [4] 0.093 | pinometostat -0.074 | [5] 0.108 | [7] 0.115 | [8] 0.097 | [9] -0.038 | [10] 0.047 | Nexturastat A -0.016 | vemurafenib 0.032 | [11] -0.058 | [12] -0.078 | givinostat -0.019 | barasertib 0.047

GLYR1 (UniProt Q49A26)
Sequence of UniProt Q49A26 (Q49A26 whole entry, looked up): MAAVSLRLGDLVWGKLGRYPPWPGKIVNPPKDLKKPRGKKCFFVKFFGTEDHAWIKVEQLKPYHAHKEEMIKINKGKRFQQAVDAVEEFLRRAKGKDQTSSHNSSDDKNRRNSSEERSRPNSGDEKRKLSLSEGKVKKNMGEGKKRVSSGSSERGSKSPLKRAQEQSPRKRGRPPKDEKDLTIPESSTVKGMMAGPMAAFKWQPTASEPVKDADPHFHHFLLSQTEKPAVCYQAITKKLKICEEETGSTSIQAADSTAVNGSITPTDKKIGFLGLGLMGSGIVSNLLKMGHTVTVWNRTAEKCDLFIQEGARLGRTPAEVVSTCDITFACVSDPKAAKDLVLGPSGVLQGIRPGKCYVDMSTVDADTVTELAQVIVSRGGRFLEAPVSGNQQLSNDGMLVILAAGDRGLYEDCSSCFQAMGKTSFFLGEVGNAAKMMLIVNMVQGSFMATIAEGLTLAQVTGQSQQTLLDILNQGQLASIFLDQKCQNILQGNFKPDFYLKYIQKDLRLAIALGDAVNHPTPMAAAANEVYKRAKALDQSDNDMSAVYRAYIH
inactive: IRAK-1-4 Inhibitor I -0.067 | ibrutinib -0.074 | [1] 0.054 | ralimetinib 0.088 | [2] 0.093 | [3] -0.057 | [4] 0.09 | pinometostat 0.111 | [5] -0.076 | [6] -0.016 | [7] 0.039 | [8] 0.032 | [9] -0.125 | [10] -0.06 | vemurafenib 0.054 | [11] 0.009 | [12] 0.085 | givinostat 0.091 | barasertib 0.136
active: Nexturastat A 0.375

GLA (UniProt P06280)
Sequence of UniProt P06280 (P06280 whole entry, looked up): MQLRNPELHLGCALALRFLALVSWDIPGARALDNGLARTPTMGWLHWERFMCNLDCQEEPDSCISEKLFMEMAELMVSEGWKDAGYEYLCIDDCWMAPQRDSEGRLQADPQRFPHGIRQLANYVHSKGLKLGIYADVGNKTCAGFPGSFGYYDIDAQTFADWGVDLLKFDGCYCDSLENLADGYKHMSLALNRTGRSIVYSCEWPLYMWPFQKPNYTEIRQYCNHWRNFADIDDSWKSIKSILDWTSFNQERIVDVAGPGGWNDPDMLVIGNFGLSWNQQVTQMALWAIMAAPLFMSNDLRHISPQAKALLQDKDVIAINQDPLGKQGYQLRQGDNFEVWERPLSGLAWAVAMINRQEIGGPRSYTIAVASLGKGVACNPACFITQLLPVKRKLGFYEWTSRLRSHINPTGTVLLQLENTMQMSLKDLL
inactive: IRAK-1-4 Inhibitor I 0.034 | ibrutinib 0.026 | [1] -0.031 | ralimetinib -0.05 | [2] -0.052 | [3] -0.199 | [4] 0.015 | pinometostat 0.02 | [5] 0.052 | [6] -0.051 | [7] -0.016 | [8] 0.027 | [9] -0.001 | [10] 0.011 | Nexturastat A 0.005 | vemurafenib -0.009 | [11] -0.038 | [12] -0.039 | givinostat 0.04 | barasertib 0.005

FARS2 (UniProt O95363)
Sequence of UniProt O95363 (O95363 whole entry, looked up): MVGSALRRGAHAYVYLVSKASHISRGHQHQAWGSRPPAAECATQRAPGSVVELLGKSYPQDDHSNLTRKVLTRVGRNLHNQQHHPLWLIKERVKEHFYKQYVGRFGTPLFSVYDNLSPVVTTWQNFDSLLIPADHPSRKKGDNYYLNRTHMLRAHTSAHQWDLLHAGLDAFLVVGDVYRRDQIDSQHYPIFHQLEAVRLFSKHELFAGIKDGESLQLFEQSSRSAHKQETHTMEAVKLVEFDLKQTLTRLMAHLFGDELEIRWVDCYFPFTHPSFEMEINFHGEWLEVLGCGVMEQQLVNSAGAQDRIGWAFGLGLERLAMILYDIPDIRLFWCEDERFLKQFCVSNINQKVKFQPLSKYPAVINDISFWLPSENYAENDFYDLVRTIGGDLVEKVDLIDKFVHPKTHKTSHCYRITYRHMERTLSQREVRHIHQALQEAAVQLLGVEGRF
inactive: IRAK-1-4 Inhibitor I 0 | ibrutinib -0.038 | [1] -0.05 | ralimetinib -0.004 | [2] -0.028 | [3] -0.182 | [4] -0.001 | pinometostat 0.002 | [5] -0.003 | [6] -0.018 | [7] 0.012 | [8] -0.015 | [9] -0.032 | [10] 0.078 | Nexturastat A 0.044 | vemurafenib 0.032 | [11] 0.01 | [12] -0.087 | givinostat -0.019 | barasertib 0.035

GSTP1 (UniProt P09211)
Sequence of UniProt P09211 (P09211 whole entry, looked up): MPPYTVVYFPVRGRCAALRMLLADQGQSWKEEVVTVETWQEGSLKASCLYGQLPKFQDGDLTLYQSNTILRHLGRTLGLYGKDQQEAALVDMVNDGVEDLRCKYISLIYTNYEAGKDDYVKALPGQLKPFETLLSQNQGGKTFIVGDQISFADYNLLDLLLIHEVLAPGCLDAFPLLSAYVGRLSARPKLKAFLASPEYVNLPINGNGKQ
inactive: IRAK-1-4 Inhibitor I 0.12 | ibrutinib -0.038 | [1] -0.074 | ralimetinib -0.021 | [2] -0.015 | [3] 0.016 | [4] -0.023 | pinometostat -0.026 | [5] -0.004 | [6] 0.03 | [7] 0.006 | [8] -0.003 | [9] 0.008 | [10] 0.008 | Nexturastat A -0.108 | vemurafenib 0.022 | [11] -0.006 | [12] -0.1 | givinostat -0.019 | barasertib 0.023

GCLM (UniProt P48507)
Sequence of UniProt P48507 (P48507 whole entry, looked up): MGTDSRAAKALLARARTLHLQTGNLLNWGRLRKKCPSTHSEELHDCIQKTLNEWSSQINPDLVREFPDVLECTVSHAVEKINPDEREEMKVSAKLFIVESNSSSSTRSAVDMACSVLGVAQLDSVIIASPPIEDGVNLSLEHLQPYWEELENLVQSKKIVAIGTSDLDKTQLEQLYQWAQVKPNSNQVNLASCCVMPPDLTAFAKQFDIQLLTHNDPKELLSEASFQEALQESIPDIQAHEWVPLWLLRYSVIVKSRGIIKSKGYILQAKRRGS
inactive: IRAK-1-4 Inhibitor I -0.065 | ibrutinib -0.038 | [1] 0.106 | ralimetinib 0.002 | [2] -0.104 | [3] -0.034 | [4] 0.02 | pinometostat 0.049 | [5] -0.078 | [6] -0.023 | [7] 0.044 | [8] -0.04 | [9] 0.019 | [10] 0.057 | Nexturastat A -0.006 | vemurafenib 0.1 | [11] 0.099 | [12] 0.002 | givinostat 0.074 | barasertib 0.066
